Experimental data taken from PubChem BioAssay AID1159580 (chemical genetic matrix, 2015).
In all, about 5,500 compounds went through this assay and about 2,000 (36%) were called active. Inconclusive results (about 18%) are left out. Cut-off read from the data, not from the text of the source: active = normalized growth mostly below about 0.91 (no sharp cut-off); inconclusive = no clear call, values can overlap the other calls; inactive = mostly above about 0.92. The list shows a part of the results.

Assay: chemical genetic growth profiling, strain panel (AID 1159580);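 note: tested at 20 µM; growth read once vehicle control cultures reached saturation at 30 °C; 1 = growth at the plate median or of vehicle wells; lower values mean less growth of the strain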
Settings: growth OD

Measured: normalized growth

C[C@@H]1CC2C3CCC4=CC(=O)C=C[C@]4(C)[C@@]3(F)[C@@H](O)C[C@]2(C)[C@@]1(O)C(=O)COP(=O)(O)O (stereo partly drawn)
inactive: S. cerevisiae deletion strains, locus YJR066W, strain TOR1, active compounds read low 0.95 | S. cerevisiae deletion strains, locus YJR075W, strain HOC1, active compounds read low 1.02 | S. cerevisiae deletion strains, locus YKL009W, strain mrt4, active compounds read low 1 | S. cerevisiae deletion strains, locus YKL068W, active compounds read low 1.01 | S. cerevisiae deletion strains, locus YKL085W, strain MDH1 (second series), active compounds read low 1.05 | S. cerevisiae deletion strains, locus YKL085W, strain MDH1, active compounds read low 1.05 | S. cerevisiae deletion strains, locus YKL160W, strain elf1, active compounds read low 0.965 | S. cerevisiae deletion strains, locus YKR001C, strain vps1, active compounds read low 0.997 | S. cerevisiae deletion strains, locus YKR026C, strain gcn3, active compounds read low 0.966 | S. cerevisiae deletion strains, locus YKR091W, strain srl3, active compounds read low 0.982 | S. cerevisiae deletion strains, locus YLL001W, strain dnm1, active compounds read low 0.931 | S. cerevisiae deletion strains, locus YLL026W, active compounds read low 0.986 | S. cerevisiae deletion strains, locus YLL041C, strain sdh2, active compounds read low 0.97 | S. cerevisiae deletion strains, locus YLR027C, strain aat2, active compounds read low 0.975 | S. cerevisiae deletion strains, locus YLR039C, strain RIC1, active compounds read low 1.02 | S. cerevisiae deletion strains, locus YLR058C, strain SHM2, active compounds read low 1.01 | S. cerevisiae deletion strains, locus YLR102C, strain apc9, active compounds read low 0.993 | S. cerevisiae deletion strains, locus YLR113W, strain HOG1, active compounds read low 0.977 | S. cerevisiae deletion strains, locus YLR221C, strain rsa3, active compounds read low 1.01 | S. cerevisiae deletion strains, locus YLR258W, strain gsy2, active compounds read low 1 | S. cerevisiae deletion strains, locus YLR262C, strain YPT6 (second series), active compounds read low 0.959 | S. cerevisiae deletion strains, locus YLR262C, strain YPT6, active compounds read low 1.01 | S. cerevisiae deletion strains, locus YLR268W, strain sec22, active compounds read low 0.996 | S. cerevisiae deletion strains, locus YLR320W, strain mms22, active compounds read low 1.01 | S. cerevisiae deletion strains, locus YLR330W, strain CHS5, active compounds read low 1.01 | S. cerevisiae deletion strains, locus YLR342W, strain FKS1 (second series), active compounds read low 1.01 | S. cerevisiae deletion strains, locus YLR342W, strain FKS1, active compounds read low 0.959 | S. cerevisiae deletion strains, locus YLR357W, strain rsc2, active compounds read low 0.957 | S. cerevisiae deletion strains, locus YLR370C, strain arc18, active compounds read low 0.972 | S. cerevisiae deletion strains, locus YLR371W, strain rom2, active compounds read low 0.994 | S. cerevisiae deletion strains, locus YLR384C, strain iki3, active compounds read low 0.959 | S. cerevisiae deletion strains, locus YLR418C, strain cdc73, active compounds read low 1.01 | S. cerevisiae deletion strains, locus YML016C, strain PPZ1, active compounds read low 1 | S. cerevisiae deletion strains, locus YML032C, strain rad52, active compounds read low 0.991 | S. cerevisiae deletion strains, locus YML120C, strain ndi1, active compounds read low 0.97 | S. cerevisiae deletion strains, locus YML124C, strain tub3, active compounds read low 0.993 | S. cerevisiae deletion strains, locus YMR058W, strain fet3, active compounds read low 0.978 | S. cerevisiae deletion strains, locus YMR078C, strain ctf18, active compounds read low 0.987 | S. cerevisiae deletion strains, locus YMR125W, strain sto1, active compounds read low 0.933 | S. cerevisiae deletion strains, locus YMR129W, active compounds read low 0.987 | S. cerevisiae deletion strains, locus YMR205C, strain PFK2, active compounds read low 0.981 | S. cerevisiae deletion strains, locus YMR223W, strain ubp8, active compounds read low 1.01 | S. cerevisiae deletion strains, locus YMR231W, strain pep5, active compounds read low 0.957 | S. cerevisiae deletion strains, locus YMR263W, strain SAP30, active compounds read low 1.01 | S. cerevisiae deletion strains, locus YMR307W, strain GAS1, active compounds read low 1.09 | S. cerevisiae deletion strains, locus YNL067W, strain RPL9B, active compounds read low 1.01 | S. cerevisiae deletion strains, locus YNL071W, strain lat1, active compounds read low 0.985 | S. cerevisiae deletion strains, locus YNL153C, strain GIM3, active compounds read low 0.998 | S. cerevisiae deletion strains, locus YNL183C, strain NPR1, active compounds read low 0.955 | S. cerevisiae deletion strains, locus YNL209W, strain ssb2, active compounds read low 0.986 | S. cerevisiae deletion strains, locus YNL233W, strain BNI4, active compounds read low 1.02 | S. cerevisiae deletion strains, locus YNL248C, strain rpa49, active compounds read low 0.987 | S. cerevisiae deletion strains, locus YNL250W, strain rad50, active compounds read low 0.993 | S. cerevisiae deletion strains, locus YNL271C, strain bni1, active compounds read low 1.01 | S. cerevisiae deletion strains, locus YNL298W, strain CLA4, active compounds read low 1.02 | S. cerevisiae deletion strains, locus YNL307C, strain MCK1, active compounds read low 0.995 | S. cerevisiae deletion strains, locus YNL322C, strain KRE1 (second series), active compounds read low 0.963 | S. cerevisiae deletion strains, locus YNR049C, strain mso1, active compounds read low 0.98 | S. cerevisiae deletion strains, locus YNR052C, strain pop2, active compounds read low 1.02 | S. cerevisiae deletion strains, locus YOL006C, strain TOP1, active compounds read low 1.01 | S. cerevisiae deletion strains, locus YOL012C, strain htz1 1.85 | S. cerevisiae deletion strains, locus YOL147C, strain pex11, active compounds read low 1.01 | S. cerevisiae deletion strains, locus YOR001W, strain rrp6, active compounds read low 0.946 | S. cerevisiae deletion strains, locus YOR061W, strain CKA2, active compounds read low 1.01 | S. cerevisiae deletion strains, locus YOR069W, strain VPS5, active compounds read low 1.01 | S. cerevisiae deletion strains, locus YOR070C, strain gyp1, active compounds read low 0.99 | S. cerevisiae deletion strains, locus YOR080W, strain dia2, active compounds read low 0.94 | S. cerevisiae deletion strains, locus YOR083W, strain WHI5, active compounds read low 0.959 | S. cerevisiae deletion strains, locus YOR106W, strain vam3, active compounds read low 0.928 | S. cerevisiae deletion strains, locus YOR136W, strain idh2, active compounds read low 1 | S. cerevisiae deletion strains, locus YOR144C, strain elg1, active compounds read low 0.997 | S. cerevisiae deletion strains, locus YOR184W, strain ser1, active compounds read low 0.99 | S. cerevisiae deletion strains, locus YOR231W, strain MKK1, active compounds read low 1.01 | S. cerevisiae deletion strains, locus YOR265W, strain rbl2, active compounds read low 0.974 | S. cerevisiae deletion strains, locus YOR270C, strain vph1, active compounds read low 1 | S. cerevisiae deletion strains, locus YOR290C, strain snf2, active compounds read low 1.01 | S. cerevisiae deletion strains, locus YOR316C, strain cot1, active compounds read low 1 | S. cerevisiae deletion strains, locus YPL051W, strain arl3, active compounds read low 1.01 | S. cerevisiae deletion strains, locus YPL078C, strain atp4, active compounds read low 0.935 | S. cerevisiae deletion strains, locus YPL106C, strain sse1, active compounds read low 0.966 | S. cerevisiae deletion strains, locus YPL240C, strain hsp82, active compounds read low 0.976 | S. cerevisiae deletion strains, locus YPL256C, strain CLN2, active compounds read low 0.985 | S. cerevisiae deletion strains, locus YPR119W, strain clb2, active compounds read low 0.993 | S. cerevisiae deletion strains, locus YPR141C, strain kar3, active compounds read low 0.994 | S. cerevisiae deletion strains, locus YPR163C, strain tif3, active compounds read low 0.995 | S. cerevisiae deletion strains, locus YPR167C, strain met16, active compounds read low 0.997 | S. cerevisiae deletion strains, strain wtn01, active compounds read low 1 | S. cerevisiae strains, strain wild type, active compounds read low 1.01
